About 2,000 (0.91%) of roughly 220,000 compounds were called active. Not shown: some 2% with an inconclusive outcome. Rule as the data show it: inconclusive = inhibition above about 80% without an active follow-up result; inactive = below that; test concentration not stated here. Not all results are given here. Results with a measured potency or affinity are listed apart.
assay: M. tuberculosis H37Rv growth inhibitors, H37Rv strain (AID 1626); settings: hits give high values, concentration not given here;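 also: bacteria incubated seven days before Alamar blue readout; 0% = bacteria only wells and 100% = bacteria with antibiotic wells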

SMILES | inhibition
Cc1cccc(-c2noc(-c3ccoc3C)n2)c1 | 8.21% (inactive)
Cc1ccc(-c2csc(Cc3nc(-c4cc5ccccc5oc4=O)cs3)n2)cc1 | -1.52% (inactive)
O=c1oc2ccccc2cc1-c1nc(-c2ccccc2)no1 | 23.2% (inactive)
O=c1oc2ccccc2cc1-c1ccc(O)cc1 | 30.4% (inactive)
O=c1oc2ccccc2cc1-c1ccccc1 | -5.07% (inactive)
COc1ccccc1-c1nc(-c2cccc(C)c2)no1 | 9.74% (inactive)
COC(=O)c1sc(SC)c(S(=O)(=O)C(C)C)c1N/N=C(\C#N)C(=O)c1ccccc1 | -10.6% (inactive)
COc1ccc(Cn2cc3c(-c4ccc(F)cc4)nnc-3c3cc(OC)c(OC)cc32)cc1 | 64.8% (inactive)
CCOCC(=O)Nc1cc(Cl)ccc1C | -11.6% (inactive)
On1c(-c2ccccc2Cl)nc2ccccc21 | 12.4% (inactive)
COc1ccc(CNC(=O)CC2C(=O)NCCN2CC(C)(C)C)c(OC)c1 (stereo not given) | -2.94% (inactive)
Cc1ccccc1OC(C)C(=O)NCc1cccnc1 (stereo not given) | 1.38% (inactive)
CCOC(=O)C1=C(CSCC(=O)OC)NC(=O)NC1c1cc(C)ccc1C (stereo not given) | 0.6% (inactive)
Cc1cc(C)nc(NC(=O)/C=C/c2ccccc2Cl)n1 | -5.04% (inactive)
Cc1cc(C)nc(NC(=O)/C=C/c2ccccc2Cl)c1 | 9.12% (inactive)
O=C(Cn1nc(-c2ccccc2)nc1-c1ccccc1)N1CCOCC1 | -4.2% (inactive)
COC(=O)[C@@]1(Cc2ccc(F)cc2)[C@H]2c3cc(C(=O)N(C)C)n(Cc4ccccn4)c3C[C@H]2CN1C(=O)c1ccccc1 | 8.03% (inactive)
OC(COc1ccc2ccccc2c1)Cn1ccnc1 (stereo not given) | 51.7% (inactive)
CCOC(=O)N1CCN(C(=O)CSCC(=O)Nc2nc(-c3ccc(Cl)s3)cs2)CC1 | 16.6% (inactive)
O=C(CSCC(=O)N1CCN(c2ccccc2)CC1)Nc1nc(-c2ccc(Cl)s2)cs1 | 8.45% (inactive)
OC(CNC1CCCC1)COc1ccc(-c2ccccc2)cc1 (stereo not given) | 10.9% (inactive)
CCOc1ccc(OCC(O)CNC2CCN(Cc3ccccc3)CC2)cc1 (stereo not given) | 1.56% (inactive)
O=C(OCc1ccc(C(=O)c2ccccc2)cc1)c1cccc(-c2nnc(-c3ccccc3)o2)c1 | 20.2% (inactive)
O=c1oc(-c2ccccc2NS(=O)(=O)c2ccc3ccccc3c2)nc2ccccc12 | 7.84% (inactive)
O=C(c1cc(-c2ccncc2)nc2ccc(Cl)cc12)N1CCN(Cc2ccc3c(c2)OCO3)CC1 | 0.94% (inactive)

SMILES | inhibition
CCOc1ccc(NC(=O)Cn2nnc3c(cnn3-c3ccc(F)cc3)c2=O)cc1 | 3.8% (inactive)
C/C(Cc1ccccc1)=N/NC(=O)CNC(=O)C(c1ccccc1)c1ccccc1 | -1.53% (inactive)
CCc1ccc(C2c3[nH]c4ccccc4c3CCN2C(=O)c2ccc(=O)n(C)n2)cc1 (stereo not given) | 37.1% (inactive)
CCc1ccc(C2c3[nH]c4ccccc4c3CCN2C(=O)c2cc[n+]([O-])cc2)cc1 (stereo not given) | 7.89% (inactive)
CCNC(=O)N1CCN(C(=O)NCC)CC1 | -2.46% (inactive)
Cc1cc(/C=N/n2cnnc2)c(C)n1-c1ccc(Cl)cc1Cl | 12.1% (inactive)
Cc1cc(/C=N/n2cnnc2)c(C)n1-c1ccc(Cl)cc1 | 8.9% (inactive)
CC(=O)Oc1ccc(C(=O)Nc2cc(NC(=O)c3ccc(OC(C)=O)cc3)cc(C(=O)NC(C)(C)C)c2)cc1 | -1.93% (inactive)
CCCCN1CCC(O)(c2ccccc2)C(C(=O)c2ccccc2)C1 (stereo not given) | 5.96% (inactive)
CCN1CCC(O)(c2ccccc2)C(C(=O)c2ccccc2)C1 (stereo not given) | 50.9% (inactive)
O=S(=O)(N1CCOCC1)N1CCN(c2ccc(F)cc2)CC1 | -7.1% (inactive)
Cc1[nH]c(=O)[nH]c(=O)c1/C=C/C(=O)O | -8.34% (inactive)
Nc1c(C(=O)OCC(=O)NCc2ccccc2)[nH]c(=O)[nH]c1=O | -4.41% (inactive)
CCOc1ccc2nc(SCC(=O)N(C)C)[nH]c2c1 | -11.1% (inactive)
CO/N=C(/CS(=O)Cc1ccc(Cl)cc1)c1ccc(Cl)cc1 (stereo not given) | 1.17% (inactive)
COC(=O)COc1ccc(S(=O)(=O)NCCC2=CCCCC2)cc1 | 25.1% (inactive)
CCCNS(=O)(=O)c1ccc(OCC(=O)NCCC2=CCCCC2)cc1 | 13.8% (inactive)
Cc1cccc(C)c1NC(=O)CNC(=O)CCC(=O)c1cccs1 | -5.43% (inactive)
Cc1ccc(NC(=O)c2snc3ccc(Cl)cc23)cc1C | 6.9% (inactive)
CC(C)c1ccc(NC(=O)c2csnn2)cc1 | -0.83% (inactive)
Cc1ccc2nc(N3CCN(c4cccc(C)c4C)CC3)c3nnnn3c2c1 | -7.81% (inactive)
Cc1ccc(-c2nc3ccccc3n3nnnc23)cc1 | 4.17% (inactive)
CC(C)CNC(=O)CN1C(=O)NC(Cc2c[nH]c3ccccc23)C1=O (stereo not given) | -13.9% (inactive)
O=C(NCC1CCN(S(=O)(=O)c2ccccc2)CC1)Nc1ccccc1 | 10.3% (inactive)
O=C(N/N=C/c1cccc(O)c1)c1ccccc1O | -7.64% (inactive)

SMILES | inhibition
Cc1ccc(Cn2ccc(=O)c(Cc3c(Cl)cccc3Cl)c2C)cc1 | 0.62% (inactive)
Cc1ccc(Cn2ccc(=O)c(OCc3ccccc3)c2C)cc1 | 1.78% (inactive)
CC(C)=Nc1ccccc1C1COC(=O)C1=N (stereo not given) | -1% (inactive)
COc1ccccc1NC(=O)O/N=C(\N)c1ccccc1 | 11.1% (inactive)
Cc1nc(CC(=O)c2ccc(O)c(C)c2O)cs1 | 7.54% (inactive)
O=C(CSc1ccc2ccccc2n1)N1CCC(c2noc3ccc(F)cc23)CC1 | -2.15% (inactive)
Cc1nnc(SCC(=O)N2CCC(c3noc4ccc(F)cc34)CC2)s1 | -0.75% (inactive)
COC(=O)C[C@H]1c2cc(C(F)(F)F)ccc2S(=O)(=O)N1C1CCCC1 | -3.21% (inactive)
O=C(Cc1ccc(Br)cc1)Nc1ccc(Cl)cc1 | -2.03% (inactive)
COc1ccc(C2C(C(=O)O)c3ccccc3C(=O)N2Cc2ccco2)cc1 (stereo not given) | -9.26% (inactive)
COC(=O)c1ccc(NC(=O)NS(=O)(=O)c2ccc(C)cc2)cc1 | 55.9% (inactive)
CCOC(=O)Nc1ccc(Oc2ccccc2)cc1 | 8.39% (inactive)
CC(=O)c1ccc(NC(=O)Oc2ccccc2)cc1 | -7.64% (inactive)
CCOC(=O)Nc1cccc(Nc2ccccc2)c1 | 3.05% (inactive)
CC(=O)Nc1ccc(NC(=O)Oc2ccccc2)cc1 | -9.97% (inactive)
COC(=O)c1ccc(NC(=O)CCOc2ccccc2)cc1 | 23.7% (inactive)
CCOC(=O)c1ccc(NC(=O)Nc2ccc(S(N)(=O)=O)cc2)cc1 | -7.07% (inactive)
O=C(CCOc1ccccc1)Nc1ccccc1 | 7.71% (inactive)
CC(C)c1ccccc1NC(=O)COc1ccc2c(=O)c(Oc3ccc4ccccc4c3)coc2c1 | 5.82% (inactive)
COC(=O)c1cc(NS(=O)(=O)c2cccc(Cl)c2)ccc1N1CCOCC1 | 3.2% (inactive)
O=C(CN(CC1CCCO1)C(=O)CCC(=O)Nc1nccs1)NCc1ccccc1 (stereo not given) | -3.47% (inactive)
COc1ccccc1N(C)S(=O)(=O)c1ccc(C(=O)OCC(=O)N2CCCCCC2)cc1 | 9.09% (inactive)
CC1=NN(C(C#N)c2cccc([N+](=O)[O-])c2)C(C)(C)C1 (stereo not given) | -1.89% (inactive)
CCOC(=O)c1ccc(NC(=O)CN(C)S(=O)(=O)c2ccc(OC)cc2)cc1 | -10.7% (inactive)
Cc1ccc(OCCC(=O)Nc2ccc(F)c(F)c2)cc1 | -1.46% (inactive)

SMILES | inhibition
Cc1ccc(NC(=O)CCSCCc2ccccn2)cc1 | 71.6% (inactive)
COc1ccc(NC(=O)CCOc2ccccc2)cc1 | 70.1% (inactive)
CC(=O)Nc1ccc(NC(=O)CCSCCc2ccccn2)cc1 | -0.22% (inactive)
Cc1ccc(OCCCC(=O)Nc2ccc(Br)cc2)cc1 | -4.3% (inactive)
O=C(CN1CC(=O)Nc2ccccc21)Nc1ccc(F)c(F)c1 | 0.62% (inactive)
COc1ccc(CCNC(=O)CSc2cccc3cccnc23)cc1OC | 3.55% (inactive)
CCC(C)NC(=O)c1ccccc1SC (stereo not given) | 9.14% (inactive)
CCN(Cc1cc(=O)[nH]c2ccccc12)C(=O)c1ccc(C)cc1 | -2.96% (inactive)
COc1ccc(C(=O)NC(=S)Nc2ccc(CN3CCCCC3)cc2)cc1Cl | 7.56% (inactive)
CCOC(=O)c1c(C)oc2ccc(OCC(N)=O)cc12 | 8.61% (inactive)
Cc1oc2ccc(OC(=O)N(C)C)cc2c1C(=O)OC(C)C | -7.47% (inactive)
Cc1oc2ccc(OS(C)(=O)=O)cc2c1C(=O)OC(C)C | -0.97% (inactive)
COC(=O)c1c(C)oc2ccc(NS(=O)(=O)c3cccs3)cc12 | 2.07% (inactive)
CCOC(=O)c1c(C)oc2ccc(OS(C)(=O)=O)cc12 | 0.04% (inactive)
COC(=O)c1c(C)oc2ccc(OC(=O)N3CCOCC3)cc12 | -6.17% (inactive)
COC(=O)c1ccc(CSc2nc3c(cnn3-c3ccc(C)cc3)c(=O)[nH]2)o1 | -0.23% (inactive)
CC1(C)C(=O)Nc2ccccc2N1C(=O)COc1ncnc2ccccc12 | 4.16% (inactive)
O=C(C[n+]1ccc(/C=N/O)cc1)NCc1ccccc1 | -12.5% (inactive)
COc1cc(CCNc2ccc3nnc(-c4ccccc4)n3n2)cc(OC)c1OC | 10.3% (inactive)
O/N=C1\CCCCc2ccccc21 | -4.26% (inactive)
CC12CCC(C(=O)N3CCN(C(c4ccccc4)c4ccccc4)CC3)(OC1=O)C2(C)C (stereo not given) | 1.93% (inactive)
COc1ccc(-c2csc(NC(C)c3nc4cc(Cl)c(Cl)cc4n3CCCO)n2)cc1 (stereo not given) | 5.27% (inactive)
CC(Nc1nc(-c2ccc(F)cc2)cs1)c1nc2cc(Cl)c(N3CCCCC3)cc2n1CCCO (stereo not given) | 78% (inactive)
CC(Nc1nc(-c2ccc(F)cc2)cs1)c1nc2cc(Cl)c(N3CCCCC3)cc2n1CCOCCO (stereo not given) | 19.6% (inactive)
CC(Nc1nc(-c2ccc(Cl)cc2)cs1)c1nc2cc(Cl)c(N3CCCCC3)cc2n1CCOCCO (stereo not given) | 44.5% (inactive)
